Each compound was assayed against Glucose transporter (Leishmania mexicana) (UniProt O61059) (assay: ST_JUDE_LEISH: Cytotoxicity at 2uM final concentration against transgenic Leishmania Mexicana promastigotes LmGT2 that are glucose transport deficient and complemented with the L. Mexicana glucose transporter 2. Activity is measured by DNA content using SYBR green in vitro).
Type: functional

Structure (SMILES)	inhibition
CCCCCN1CCCC1CNS(=O)(=O)c1cccc(C(=O)Nc2cccc(C(F)(F)F)c2)c1 (centres undefined)	5.05%
O=C(CSc1nc2ccccc2c(=O)n1C1CC1)Nc1cc(C(F)(F)F)ccc1Cl	2.43%
CC(C)CNCc1ccc(-c2cccc(-c3nc4ccccc4[nH]3)c2)cc1	0.1%
O=C(NCc1cccc(F)c1)Nc1cccc(-c2cccc(-c3nc4cc(C(F)(F)F)ccc4[nH]3)c2)c1	-2.1%
COc1ccc(-c2ccc(NC(=O)c3cccc(Cl)c3)cc2)cc1CN1CCCC1	4.28%
Nc1nc2c(ncn2COC(COCc2ccccc2)COCc2ccccc2)c(=O)[nH]1.Nc1nc2ncn(COC(COCc3ccccc3)COCc3ccccc3)c2c(=O)[nH]1	-0.45%
CCCC(CNCc1ccc(Cl)c(C(F)(F)F)c1)CNc1nc2cnccc2[nH]1 (centres undefined)	8.76%
CCN(CC)CCN(Cc1ccc(-c2ccc(C(F)(F)F)cc2)cc1)C(=O)Cn1c(CCc2cccc(F)c2F)nc(=O)c2cccnc21	1.66%
COc1cccc(CN2CCC3(CC2)CN(C(=O)Nc2ccc(Cl)c(Cl)c2)C3)c1	3.35%
CN1CCN(c2cccc(-c3nnc(-c4ccc(OCC(=O)NCc5ccc(C(F)(F)F)cc5)c([N+](=O)[O-])c4)o3)c2)CC1	-0.17%
CNC(=O)c1cnc(Nc2ccc(N3CCN(C)CC3)cc2)nc1Nc1cccc(OC)c1	5.02%
COc1ccc2nccc([C@@H](O)CN3CCC(NC(=O)c4ccc5cc[nH]c5c4)CC3)c2c1	1.32%
Nc1cccc(CNCc2cccc(-c3cccc(-c4nc5ccccc5[nH]4)c3)c2)c1	-0.53%
COc1cc(C(=O)NC2CC(C)(C)N(C)C(C)(C)C2)ccc1-c1nc2cc(Cl)c(Cl)cc2[nH]1	3.3%
Cc1cc(F)ccc1-c1nc(N(C)CCN(C)C(=O)N(C)c2ccccc2)nc2c1ccc(=O)n2-c1c(F)cccc1F	9.88%
CCN(CC)CCN(Cc1ccc(-c2ccc(C(F)(F)F)cc2)cc1)C(=O)Cn1c(CCc2c(F)ccc(F)c2F)nc(=O)c2ccccc21	1.43%
Cc1[nH]c(C)c(-c2ccc(CCc3ccc(C(F)(F)F)cc3)nc2)c(=O)c1Cl	0.56%
COc1ccc2nccc([C@@H](O)CN3CCC(NC(=O)c4ccc(Cl)c(OC)c4)CC3)c2c1	0.22%
O=C(Nc1ccc(Cl)cc1)Nc1nc2cc([N+](=O)[O-])ccc2[nH]1	0.02%
Cc1cc(OCCCNc2nc(NCCc3ccc(O)cc3)nc(N3CCNCC3)n2)c(Cl)c(C)c1Cl	0.27%

Structure (SMILES)	inhibition
Cc1ccccc1C1CCN(C2CCC(NC(=O)/C=C/c3ccc(OC(F)(F)F)cc3)CC2)CC1 (centres undefined)	0.34%
CNCCNCc1cccc(-c2ccc(-c3nc4cc(C(F)(F)F)ccc4[nH]3)s2)c1	1.39%
O=C(c1ccc(-c2cnc3[nH]cc(-c4ccc(C(=O)N5CCOCC5)cc4)c3c2)cc1)N1CCOCC1	-1.88%
CCc1nc(N)nc(N)c1-c1ccccc1	3.69%
FC(F)(F)c1cnc(Sc2nnc(-c3ccncc3)o2)c(Cl)c1	9.49%
Cc1ccc(C)c2sc(N3CCN(C(=O)c4ccc([N+](=O)[O-])o4)CC3)nc12	7.78%
CC(=O)Nc1nc(C(=O)Nc2cccc(-c3cccc(-c4nc5cccc(C)c5[nH]4)c3)c2)cs1	14.6%
N#CN1CC[C@@H](NS(=O)(=O)Cc2ccc(Cl)c(Cl)c2)C1	4.15%
COc1ccc2c(NN=Cc3ccccc3Cl)ccnc2c1	4.32%
O=C(Nc1cccc(C(F)(F)F)c1)c1cccc(S(=O)(=O)NC2CCCN(CC3CCCCC3)C2)c1 (centres undefined)	0.55%
COC(=O)CCCOc1cc(Cc2cnc(N)nc2N)cc(OC)c1OC	9.19%
CC(CN(C)C)C(=O)Nc1ccc(-c2ccc(-c3nc4ccccc4[nH]3)cc2)cc1 (centres undefined)	5.36%
COc1cccc2cc(C(=O)N[C@@H](CC(C)C)C(=O)NC3CC[C@@H](C)N(C(=O)Nc4ccncc4)CC3=O)oc12 (some centres undefined)	3.24%
Cc1ccccc1C1CCN(C2CCC(NC(=O)/C=C/c3ccc4c(c3)OC(F)(F)O4)CC2)CC1 (centres undefined)	2.92%
COc1ccc(-n2nc(C(=O)NCc3ccccc3OC)c3ccccc3c2=O)cc1	2.98%
CN1CCc2ccc(NC(=O)Nc3cccc(C(=O)c4ccccc4)c3)cc2C1	1.86%
COc1cc2cc(Cc3cnc(N)nc3N)ccc2c(OC)c1OC	1.56%
N=C1SC(=Cc2cn[nH]c2-c2ccc(F)cc2)C(=O)N1c1nccs1	1.17%
Cc1cc(=NN=Cc2cccc(F)c2)c2cc(F)ccc2[nH]1	4.81%
